This is one part of a sample in which hits are shown more often than they occur.
nsP2pro inh: blocks chikungunya virus nsP2 protease peptide cleavage | Q8JUX6 | FRET peptide cleavage, nsP2pro, fluorescence 1 h | Potency, µM (series often up to 24.9 µM), usual class: inhibitors | actives 1.1% (n = 31,000) | AID 1964107; calls by dose curve; also: nearly all actives have a fitted effect of over 60% in size
Target sequence (Q8JUX6 whole entry, looked up): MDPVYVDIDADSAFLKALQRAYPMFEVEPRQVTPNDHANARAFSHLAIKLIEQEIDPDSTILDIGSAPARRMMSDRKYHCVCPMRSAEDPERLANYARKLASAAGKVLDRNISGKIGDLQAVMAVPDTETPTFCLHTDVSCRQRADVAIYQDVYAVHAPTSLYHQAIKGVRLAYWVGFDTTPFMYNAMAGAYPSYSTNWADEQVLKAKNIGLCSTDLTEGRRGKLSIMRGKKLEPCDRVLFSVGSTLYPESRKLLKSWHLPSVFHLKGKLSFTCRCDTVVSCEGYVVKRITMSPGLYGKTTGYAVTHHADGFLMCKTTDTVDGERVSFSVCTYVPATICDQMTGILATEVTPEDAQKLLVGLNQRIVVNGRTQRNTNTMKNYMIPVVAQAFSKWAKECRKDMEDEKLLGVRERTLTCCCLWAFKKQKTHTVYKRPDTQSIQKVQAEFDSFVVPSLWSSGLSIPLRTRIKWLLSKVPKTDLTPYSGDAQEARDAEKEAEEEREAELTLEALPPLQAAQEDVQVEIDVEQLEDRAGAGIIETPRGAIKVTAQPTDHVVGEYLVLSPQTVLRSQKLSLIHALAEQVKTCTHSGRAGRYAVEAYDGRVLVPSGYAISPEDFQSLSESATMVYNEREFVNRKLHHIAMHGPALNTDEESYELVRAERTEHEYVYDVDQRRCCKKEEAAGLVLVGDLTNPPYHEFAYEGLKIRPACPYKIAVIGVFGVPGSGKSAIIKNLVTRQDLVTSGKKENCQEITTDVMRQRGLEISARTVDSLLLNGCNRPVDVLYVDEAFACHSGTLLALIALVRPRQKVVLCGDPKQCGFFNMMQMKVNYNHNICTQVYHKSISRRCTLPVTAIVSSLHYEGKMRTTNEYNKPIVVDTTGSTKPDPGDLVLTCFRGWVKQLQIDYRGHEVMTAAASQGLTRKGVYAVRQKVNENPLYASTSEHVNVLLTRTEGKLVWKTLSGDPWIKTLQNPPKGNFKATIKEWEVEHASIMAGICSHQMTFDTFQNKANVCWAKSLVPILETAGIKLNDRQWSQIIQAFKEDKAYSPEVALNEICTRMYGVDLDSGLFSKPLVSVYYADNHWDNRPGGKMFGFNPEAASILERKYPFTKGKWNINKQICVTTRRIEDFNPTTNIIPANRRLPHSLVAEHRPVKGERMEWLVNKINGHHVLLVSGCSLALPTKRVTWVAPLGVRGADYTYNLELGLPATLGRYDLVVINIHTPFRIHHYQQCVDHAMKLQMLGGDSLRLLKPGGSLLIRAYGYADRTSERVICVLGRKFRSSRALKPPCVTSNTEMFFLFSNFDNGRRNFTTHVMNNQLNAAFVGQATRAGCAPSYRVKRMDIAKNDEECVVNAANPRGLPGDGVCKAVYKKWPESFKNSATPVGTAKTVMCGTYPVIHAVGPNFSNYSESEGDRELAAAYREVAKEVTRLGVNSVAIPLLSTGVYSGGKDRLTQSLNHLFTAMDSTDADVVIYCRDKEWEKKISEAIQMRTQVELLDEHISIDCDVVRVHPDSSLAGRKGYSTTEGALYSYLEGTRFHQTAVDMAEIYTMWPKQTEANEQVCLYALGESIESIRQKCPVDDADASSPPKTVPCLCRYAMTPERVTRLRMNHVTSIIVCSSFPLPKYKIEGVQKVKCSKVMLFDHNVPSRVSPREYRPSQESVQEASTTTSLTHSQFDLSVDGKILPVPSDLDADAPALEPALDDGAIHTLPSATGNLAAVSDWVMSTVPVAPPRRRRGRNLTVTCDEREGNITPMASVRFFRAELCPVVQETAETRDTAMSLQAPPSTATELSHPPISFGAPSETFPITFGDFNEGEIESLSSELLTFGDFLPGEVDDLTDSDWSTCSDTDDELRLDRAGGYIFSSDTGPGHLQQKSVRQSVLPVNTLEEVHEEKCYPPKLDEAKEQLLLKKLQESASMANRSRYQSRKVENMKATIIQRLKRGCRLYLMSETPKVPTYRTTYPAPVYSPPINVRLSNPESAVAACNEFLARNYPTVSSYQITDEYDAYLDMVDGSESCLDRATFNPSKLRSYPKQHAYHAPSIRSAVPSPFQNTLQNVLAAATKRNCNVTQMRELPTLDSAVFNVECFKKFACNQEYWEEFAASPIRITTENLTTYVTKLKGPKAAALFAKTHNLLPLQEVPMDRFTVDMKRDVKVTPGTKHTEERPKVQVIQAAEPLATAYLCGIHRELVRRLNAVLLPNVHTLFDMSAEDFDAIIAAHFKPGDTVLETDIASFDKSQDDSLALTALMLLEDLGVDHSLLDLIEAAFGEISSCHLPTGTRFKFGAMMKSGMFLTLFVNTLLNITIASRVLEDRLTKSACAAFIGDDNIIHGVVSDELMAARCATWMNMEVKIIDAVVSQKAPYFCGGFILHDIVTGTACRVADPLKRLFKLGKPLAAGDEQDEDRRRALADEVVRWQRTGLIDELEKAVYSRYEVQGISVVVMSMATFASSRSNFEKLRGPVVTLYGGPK
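Recombinant nsP2pro (150 nM) was preincubated with compound 15 min at room temperature in 10 mM Tris-HCl pH 8.0, 0.01% Tween 20. Peptide 2 FRET substrate (2.5 uM) was then added and fluorescence read after 1 h. Seven-point series, up to 25 uM.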
Numbers stand for hits; i = inactive; ! = not confirmed by another sample.

SMILES	nsP2pro inh
CC(=O)Nc1ccccc1NC(=O)c1cnn2c(C)cc(C)nc12	i
COCCn1c(C)cnc1CCNS(=O)(=O)c1c(C)nn(C)c1C	10µM
NC(=O)c1ccc[n+]([C@@H]2O[C@H](COP(=O)([O-])O)[C@@H](O)[C@H]2O)c1	i
O=C(NCC1CC1)c1nc2c(o1)CCN(CCCc1ccccc1)CC2	10µM
COCC(=O)N1CCC(c2nn(-c3ccccn3)c(=O)[nH]2)CC1	i
O=[S+]1([O-])[C@@H](c2ccccc2)[C@H](COCc2ccccc2)CN1C1CC1	i
O=C(C1CCCN1Cc1ccc(-c2cncnc2)cc1)N1CCOCC1 (configuration not stated)	i
O=c1ncn(Cc2ccccc2)c2ccc(-c3cccnc3)nc12	i
OB1OCc2cc(F)ccc21	i
CCCCOc1ccc(OCCCN2CCOCC2)cc1	i
c1ccc(CNCc2ccc(CN3CCCNCCNCCCNCC3)cc2)nc1	i
CCN(CC)C(=O)[C@@H]1CCC[C@@H](NC(=O)c2ccc(Cl)cc2)CN(C)C(=O)C1	i
O=C(NCCC1=CCCCC1)c1c(-c2cncnc2)cc(=O)n2c1CCCC2	i
O=C(Nc1ccc(-n2ccnc2)c(F)c1)Nc1nnc(-c2ccncc2)s1	i
CN[C@@H]1[C@@H](O)[C@@H](O[C@@H]2[C@@H](O)[C@H](O[C@H]3O[C@H]([C@@H](C)NC)CC[C@H]3N)[C@@H](N)C[C@H]2N)OC[C@]1(C)O	i
COC(=O)NC(C(=O)N1CCCC1c1nc2cc(F)c(C3CCC(c4cc5[nH]c(C6CCCN6C(=O)C(NC(=O)OC)C(C)OC)nc5cc4F)N3c3cc(F)c(N4CCC(c5ccc(F)cc5)CC4)c(F)c3)cc2[nH]1)C(C)OC (configuration not stated)	i
CCn1c(=O)cc(OCC(=O)NCc2ccccc2OC)c2ccccc21	i
CC1CC(O)/C=C/C(O)C(O)CC(=O)Cc2c(Cl)c(O)cc(O)c2C(=O)O1 (configuration not stated)	i
O=C(NCc1ccnc2[nH]ccc12)c1ccc(Cl)cc1	14µM
O=C(O)c1cccc(O)c1O	i
COc1ccc(C(=O)N2CC(CO)C3(CCNCC3)C2)cc1 (configuration not stated)	i
Cc1oc2c(c1C(=O)N1CCOCC1)CN(Cc1cccnc1)CC2	i
CC1CCC(=O)CC(SCC(O)C(=O)O)CCC(=O)O1 (configuration not stated)	11.1µM
CC(C)=C/C(C)=N\Nc1nncc2ccccc12	i
COc1ccc2[nH]c(C[C@@H]3C[C@@H](C(C)C)[C@H](CNC(=O)c4cccnc4)C=C3C)nc2n1	i
SMILES	nsP2pro inh
C=CCNC1=C2C[C@@H](C)C[C@H](OC)[C@H](O)[C@@H](C)/C=C(\C)[C@H](OC(N)=O)[C@@H](OC)/C=C\C=C(/C)C(=O)NC(=CC1=O)C2=O	i
CN(C)C(=O)N1CCN(C2CCNCC2)C(=O)C1	13µM
C=C1CC23CCC4[C@@](C)(CCC[C@@]4(C)C(=O)O)C2CCC1C3 (some centres not stated)	i
CC1=CC(=O)C2(OC3OC(C)C(O)C(OC(=O)/C=C/c4ccccc4)C3O)C=COC(OC3OC(CO)C(O)C(O)C3O)C12 (configuration not stated)	i
COc1ccc([S+](=O)([O-])N2CCCN([S+](=O)([O-])c3ccc(OC)c(NC(C)=O)c3)CC2)cc1NC(C)=O	i
COc1ccc(-c2cc(C(=O)NCc3c(C)cc(C)[nH]c3=O)c3c(c2)N(C)CCO3)cn1	i
O=C(NCC1CC1)C1CN(Cc2ccccc2)C(=O)N1 (configuration not stated)	i
COc1cc(CN2CCC(CO)(CN3CCCC3)CC2)ccc1F	i
Cc1ccc(NC(=O)Cn2c(=O)n(CCC(=O)NCc3ccc4c(c3)OCO4)c(=O)c3sccc32)c(C)c1	i
O=S(=O)(NCc1ccccc1)c1ccc(O)c2ncccc12	i
C/C(=C1\CCOC(=O)S1)N(C=O)Cc1cnc(C)nc1N	i
CCC(=O)NC(c1ccc(C)cc1)c1cc([N+](=O)[O-])c2cccnc2c1O (configuration not stated)	i
C=C1/C(=C/C=C2\CCC[C@]3(C)[C@@H]([C@H](C)CCCC(C)(C)O)CC[C@@H]23)C[C@@H](O)[C@@H](OCCCO)[C@@H]1O	i
O=C(c1ccc(Cl)cc1)N1CC(CO)C2(CCNCC2)C1 (configuration not stated)	7.9µM
CNc1nc(NCc2ccc(NS(C)(=O)=O)cc2Cl)cc(-c2ccccn2)n1	i
N#Cc1ccccc1Nc1ncc(-c2cccc3ccccc23)o1	i
CCN1CCN(c2ncc3c(n2)CCN(Cc2ccc(OC)c(OC)c2)C3)CC1	11µM
Cc1ccc(Nc2ncc(C(=O)N3CCN(c4cccc(Cl)c4)CC3)c3ccccc23)cc1Cl	i
O=C1c2ccccc2NC(c2ccc(-c3ccc(F)cc3)o2)N1O (configuration not stated)	i
O=C(O)CC(O)C(=O)O (configuration not stated)	i
O=C(Cc1cccc(Cl)c1)NCCNC(=O)c1cccc(-c2ccsc2)c1	i
C[C@H]1O[C@@H](O[C@H]2CC[C@@]3(C)C(CC[C@]4(C)[C@@H]3C=CC3=C5CC(C)(C)CC[C@]5(CO)[C@H](O)C[C@@]34C)[C@]2(C)CO)[C@H](O)[C@@H](O[C@@H]2O[C@H](CO)[C@@H](O)[C@H](O)[C@@H]2O)[C@H]1O (some centres not stated)	i
CCc1cn(C[C@H](NC(=O)COC)C(=O)O)c(=O)[nH]c1=O	i
Cc1ccc(CN2CCc3nc(C(=O)Nc4cccnc4)oc3CC2)o1	10µM
Cc1ccnc(NC(=S)N2CCN(c3ccc(Cl)c(Cl)c3)CC2)c1	i
SMILES	nsP2pro inh
O=c1c(-c2ccc(O)cc2)coc2cc(O[C@@H]3O[C@H](CO)[C@@H](O)[C@H](O)[C@H]3O)ccc12	i
CCCCC1(CCCC)CN(c2ccccc2)c2cc(SC)c(OCC(=O)N[C@@H](C(=O)N[C@@H](CC)C(=O)O)c3ccc(O)cc3)cc2S(=O)(=O)N1	i
COc1cc(/C=C/C(=O)OC2CC(OC(C)=O)C(OC(C)=O)C3C2CCC2C(=O)OC(c4ccoc4)CC23C)ccc1O[C@@H]1O[C@H](CO)[C@@H](O)[C@H](O)[C@H]1O (some centres not stated)	i
Cc1nn(-c2ccccn2)c(C)c1[C@@H]1C=C[C@@H](NC(=O)CCC(=O)O)C1	i
Cc1ccc(-c2cc3n(n2)CCCN(C(=O)CCN2C(=O)NC(C)(C)C2=O)C3)cc1C	i
CC(=C(CCOC(=O)C(C)C)SSC(CCOC(=O)C(C)C)=C(C)N(C=O)Cc1cnc(C)nc1N)N(C=O)Cc1cnc(C)nc1N	11µM
O=C1c2ccccc2NC(c2ccc(-c3ccc(Br)cc3)o2)N1O (configuration not stated)	13µM
CCC1C(=O)NCCN1Cc1cn(-c2cccc(F)c2)nc1-c1ccc(C)o1 (configuration not stated)	11µM
COc1ccc(C)c2sc(N(Cc3cccnc3)C(=O)COc3ccccc3)nc12	i
COc1ccc(CN2CCc3ncc(C(=O)NCc4ccc5c(c4)OCO5)n3CC2)cn1	i
Cc1ccnc(NC(=S)N2CCN(c3cccc(C(F)(F)F)c3)CC2)n1	i
O=C1COc2ccc(N3CCOCC3)nc2CN1Cc1ccc(F)cc1	11µM
Cc1cc(C)nc(NC(=S)N2CCN(c3nccc4occc34)CC2)c1	i
CCOc1ccc(C(c2c(O)cc(C)n(Cc3ccco3)c2=O)N2CCN(C)CC2)cc1 (configuration not stated)	12.6µM
Cc1cc2c(s1)Nc1ccccc1N=C2N1CCN(C)CC1	11µM!
